Several values for one entry are separate records, joined by “and”; a condition that tells them apart may be missing. Equal values may be shown once. Records with an inconclusive call do not appear. Entries that show only a call come without a potency. Where a structure was tested more than once in an assay, its records may differ in their call. Activity calls are given as the source filed them. Calls follow the shape of the dose curve; as a rule, active = well fitted activation curve with a large enough effect in the repeat runs; inconclusive = weak or mixed curves; inactive = flat fitted curve, though single readings scatter.
Test: A CellTox Green Cytotoxicity Assay to monitor cytotoxicity in HepG2 cells - 32 hour (AID 1224883); also: nearly all actives have a fitted effect of over 50% in size
Conditions: CellTox Green fluorescence; series mostly up to 76.8 µM
Outline: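 Real-time, homogeneous cytotoxicity readout: dead-cell DNA staining by CellTox Green in HepG2 monolayers, fluorescence measured at timed intervals up to 40 h of continuous compound exposure.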
Potency is read from the fitted curve at half-maximal effect.

Compound	Potency
S=c1[nH]c2ccccc2[nH]1	inactive and 21.9 µM (active)
O=P(OCCCl)(OCCCl)OCCCl	inactive
CC(C)Nc1nc(Cl)nc(NC(C)C)n1	inactive
COP(=S)(OC)Oc1ccc(Sc2ccc(OP(=S)(OC)OC)cc2)cc1	inactive
Brc1ccc(Br)cc1	inactive
OC(c1ccc(Cl)cc1)(c1cncnc1)c1ccccc1Cl (stereo unspecified)	17.7 µM (active) and inactive
ClCc1ccccn1	inactive
C[C@]12CCC(=O)C=C1CC[C@@H]1[C@@H]2CC[C@@]2(C)[C@H]1CC[C@]2(C)O	22.1 µM (active)
COP(=S)(OC)SCn1nnc2ccccc2c1=O	inactive
CC(C)(c1ccc(OCC2CO2)cc1)c1ccc(OCC2CO2)cc1 (stereo unspecified)	inactive
CCOP(=O)(O)OCC (tested in a mixture with another compound)	inactive and 38.6 µM (active)
CSc1nc(NC(C)C)nc(NC(C)C)n1	inactive
CC1(C)C(C(=O)OC(C#N)c2cccc(Oc3ccccc3)c2)C1(C)C (stereo unspecified)	inactive
CCCCOCC1CO1 (stereo unspecified)	inactive and 43.6 µM (active)
CNC(=O)Oc1cccc2c1OC(C)(C)C2	inactive
CNC(=S)S	inactive
Cc1ccc(N=CN(C)C=Nc2ccc(C)cc2C)c(C)c1	43.6 µM (active) and inactive
CC(C)=CC1C(C(=O)OCc2cccc(Oc3ccccc3)c2)C1(C)C (stereo unspecified)	inactive

Compound	Potency
O=C1C(Cl)=C(Cl)C(=O)c2ccccc21	15.5 µM (active) and 4.9 µM (active)
CCOP(=S)(OCC)SCSC(C)(C)C	inactive
OCCOCCO	inactive
COc1ccc(C=O)cc1OC	inactive
CCCCSP(=O)(SCCCC)SCCCC	inactive
Cn1c(-c2ccccc2)cc(-c2ccccc2)[n+]1C	inactive
Cc1cccc(N=Nc2ccc(N(C)C)cc2)c1	inactive
C=CC(Cl)CCl (stereo unspecified)	inactive
CC(C)(C#N)N=NC(C)(C)C#N	inactive
CCCCOCCOC(C)=O	inactive
O=[N+]([O-])c1ccc(Nc2ccccc2)cc1	inactive
C=C(C)C#N	inactive
N#CCCCCC#N	inactive
CS(=O)(=O)NC(=O)c1cc(Oc2ccc(C(F)(F)F)cc2Cl)ccc1[N+](=O)[O-]	inactive
CCC[CH2][Sn]([Cl])([CH2]CCC)[CH2]CCC	1.74 µM (active) and 1.23 µM (active)
CCOP(=S)(OCC)OP(=S)(OCC)OCC	inactive
O=S(=O)(O)C(F)(F)C(F)(F)C(F)(F)C(F)(F)C(F)(F)C(F)(F)C(F)(F)C(F)(F)F	18.6 µM (active) and inactive
N#CC(c1ccccc1)c1ccccc1	inactive

— PubChem BioAssay (Tox21)
